The list is not random: actives were taken first. Their share in the collection is about 2%.
ADAM17 inh = ADAM17 inhibition, QFRET primary screen | inhibition, % at 6.95 µM | hit rate 0.83% among 370,000 | recombinant ADAM17, EDANS/DABCYL FRET peptide cleavage | P78536;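 active = inhibition above the mean of compounds lying between control limits plus 3 SD, set per campaign, cut at about 8.5% in these data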
ADAM10 inh = ADAM10 inhibition, QFRET primary screen. hit rate 0.62% among 370,000. AID 720582. inhibition, % at 7 µM. recombinant ADAM10, EDANS/DABCYL FRET peptide cleavage, 3 h;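 active = inhibition above a per-campaign cutoff equal to the mean of compounds falling between control-based bounds plus 3 SD, cut at about 20% in these data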
NPR1 activator = GC-A (human) enzyme activation | P16066 | activation, % at 10 µM | HEK293 GC-A cells, cGMP TR-FRET, EC30 ANP; 0% at EC30 ANP, 100% saturating ANP | hit rate 0.14% among 370,000; in the data active = activation above about 40%
GC-B act = GC-B (human) receptor activation; P20594; HEK293-GC-B cells, CNP EC30, cGMP TR-FRET; 0% at EC30 CNP, 100% saturating CNP; activation, % at 10 µM; hit rate 0.11% among 370,000; AID 1920062;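 active = activation at 10 µM reaching about 35% in either raw or pattern-adjusted values, limit read from the data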
FAS-TE inh = inhibitors of human fatty acid synthase thioesterase domain; hit rate 0.67% among 360,000; inhibition, % at 15 µM; recombinant FAS-TE, OMFH fluorogenic substrate, fluorescence endpoint; P49327; AID 602261;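 active = compounds whose normalised, plate-corrected inhibition of enzyme fluorescence in the single-dose primary screen is 50% or more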
ADAM10 ctr = ADAM10 inhibition, counter-screen for ADAM17 exosite hits | hit rate 47% among 2,900 | recombinant ADAM10, EDANS/DABCYL FRET peptide cleavage, 3 h | inhibition, % at 6.95 µM | shares compounds with ADAM17 inh;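 active = mean inhibition over the triplicate runs exceeds the activity threshold set in the earlier primary screen, cut at about 20% in these data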
ADAM17 confirm = human ADAM17 inhibition, confirmation; shares compounds with ADAM17 inh; recombinant ADAM17, EDANS/DABCYL QFRET peptide cleavage; inhibition, % at 6.95 µM; hit rate 65% among 2,900; AID 743257;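 active = mean inhibition across replicates above the hit cutoff set in the primary screen, cut at about 8.5% in these data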
Of the large screens only hits and unclear results are named; the others gave an inactive call (follow-up assays come after a bar, where shown).

O=C(C1CCCN1S(=O)(=O)c1ccc(F)cc1)N1CCc2ccccc2C1 (centres undefined)	none (no result: FAS-TE inh)
CN(C)CC(=O)N[C@@H]1C[C@@H]2O[C@@H](CO)CC[C@@H]2O[C@@H]1CCc1ccc(C#Cc2ccccc2)cc1	none (no result: FAS-TE inh)
Cc1ccc(C)c(N2N=C(C(=O)Nc3cccc(S(=O)(=O)N4CCCCC4)c3)CCC2=O)c1	ADAM17 inh 13 | ADAM10 ctr inactive | ADAM17 confirm inactive
Cc1cc(C(=O)Nc2ccc(F)cc2)n(-c2ccccc2)n1	none (no result: FAS-TE inh)
CCc1nnc(NS(=O)(=O)c2ccc(NC(=O)c3cccc(Br)c3)cc2)s1	ADAM17 inh 9.6 | ADAM10 ctr inactive | ADAM17 confirm inactive
COc1ccc(C(=O)N(Cc2sccc2C)C2CCS(=O)(=O)C2)cc1 (centres undefined)	ADAM17 inh 9.1 | ADAM10 ctr inactive | ADAM17 confirm inactive
CC(C)(C)c1cc(OC(=O)C2CCCC2)ccc1O	none
Cc1cc(N2CCNC[C@@H]2C)ccc1N1CCN(Cc2ccccc2)[C@@H](C)C1	none (no result: FAS-TE inh)
COC[C@@H]1CCCN1c1ccc2c(c1)O[C@H]1CCN(C1)S2(=O)=O	none (no result: FAS-TE inh)
C[C@H](CO)N1C[C@H](C)[C@@H](CN(C)C)Oc2c(NC(=O)CCC(F)(F)F)cccc2C1=O	ADAM17 inh 10.0 | ADAM10 ctr inactive | ADAM17 confirm inactive
CC(=O)Nc1ccc(-c2ccnc3c2CC(C)(C(=O)NCCc2ccccc2)O3)cc1 (centres undefined)	ADAM17 inh 9.5 | ADAM10 ctr inactive | ADAM17 confirm inactive
COc1ccc(NS(=O)(=O)c2cc(NC(=O)CCSc3ccccc3)ccc2OC)cc1	ADAM17 inh 10.0 | ADAM10 ctr 42.3 | ADAM17 confirm 21.7
COc1ccc(S(=O)(=O)Nc2ccc3c(c2)CC(=O)N([C@@H](C)CO)C[C@@H](C)[C@@H](CN(C)Cc2ccccc2)O3)cc1	ADAM17 inh 11.2 | ADAM10 ctr inactive | ADAM17 confirm inactive
CCn1nnnc1SCC(=O)c1cccc(OC)c1	none
COc1ccc(F)cc1-c1cc(C(=O)NCc2cc(C(F)(F)F)cc(C(F)(F)F)c2)[nH]n1	ADAM17 inh 12 | ADAM10 ctr inactive | ADAM17 confirm inactive
CCCCC(CC)C(=O)Oc1ccc(O)c(C(C)(C)C)c1 (centres undefined)	ADAM17 inh 11.8 | ADAM10 ctr inactive | ADAM17 confirm inactive
COc1ccc(N(C)S(=O)(=O)c2cccc(C(=O)Nc3ccc4c(c3)OCCO4)c2)cc1	ADAM17 inh 10.7 | ADAM10 ctr 24.5 | ADAM17 confirm 13.3
O=C(CCc1ccccc1)N[C@H]1[C@H](OC(=O)c2ccc3ccccc3n2)CCC[C@@]12C(=O)N(Cc1ccccc1)c1ccccc12	none (no result: FAS-TE inh)
O=S(=O)(c1ccccc1)N(CC(O)Cn1c2ccccc2c2ccccc21)c1ccccc1 (centres undefined)	ADAM17 inh 14.0 | ADAM10 ctr inactive | ADAM17 confirm 17.1
CCOc1ccc(-n2c(SCC(=O)Nc3cccc4ccccc34)nnc2-c2ccco2)cc1	none (no result: FAS-TE inh)
Cc1cccc(N2C(=O)N3[C@H](c4ccc(Br)cc4)[C@@H]4C(=O)N(C(C)(C)C)C(=O)[C@@H]4[C@]3(C)C2=O)c1	none
O=C(COC(=O)c1ccco1)Nc1ccc2c(c1)OCO2	ADAM17 inh 9.6 | ADAM10 ctr inactive | ADAM17 confirm inactive
Cn1c(=O)c(C(=O)NNC(=O)c2ccccc2Cl)c(O)c2ccccc21	none
Nc1ncc2c(n1)-c1cc(Cl)ccc1SC2	ADAM17 inh 10.2 | ADAM10 ctr inactive | ADAM17 confirm inactive
CC1Sc2ccc(S(=O)(=O)CCC(=O)Nc3ccccc3Cl)cc2NC1=O (centres undefined)	ADAM17 inh 9.3 | ADAM10 ctr inactive | ADAM17 confirm inactive
